Experimental data published in PubChem BioAssay AID1845224 (National Center for Advancing Translational Sciences (NCATS), 2023).
Results filed as inconclusive are left out. Calls of active or inactive are those of the source. Calls come from the whole dose curve; as a rule, active = well fitted curve in the direction sought with a large enough effect; inconclusive = small, poorly fitted or top-dose-only effect, or another doubt; inactive = no such curve, though single readings can be large or run the other way.

Tested on: NanoLuc luciferase (engineered Oplophorus gracilirostris luciferase)
Test: Confirmatory Nanoluciferase (NLuc) qHTS assay for identification of artifact compounds.
Conditions: secreted NLuc in S16 cell medium, luminescence, 5 min; series mostly up to 39 µM
Summary of the method: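 Compounds were preincubated 15 min at room temperature with diluted secreted NanoLuc from S16 cell medium, then read by luminescence 5 min after Nano-Glo substrate. Percent inhibition versus DMSO and no-enzyme controls fitted by 4-parameter Hill curve.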

Potency, inactive:
Nc1cccc(-c2ccc(NC(=O)c3cccs3)cn2)c1
O=C(Nc1ccc(Cl)c(Cl)c1)Nc1ncc(-c2ccncc2)s1
Brc1ccc2nc(SCCOc3ccccc3)[nH]c2c1
CC(C)[C@@H](C)/C=C/[C@@H](C)[C@H]1CC[C@H]2/C(=C/C=C3\C[C@@H](O)CC[C@@H]3C)CCC[C@]12C
CCOC(=O)N1CCN(S(=O)(=O)N2CCCC(C(=O)NCc3cc(OC)ccc3OC)C2)CC1 (stereo unspecified)
CCOc1ccc(-c2cc(NC(=O)Nc3ccccc3Cl)c(C(=O)OC)s2)cc1
O=C(Nc1ccc(-c2nc3ccccc3[nH]2)cc1)c1ccc(Cl)c(Cl)c1
COc1ccc(NC(=O)c2csnn2)cc1Cl
CCCN(CCC)CCNC(=O)CN1C(=O)COc2ccc(S(=O)(=O)N3CCC(C)CC3)cc21
COc1ccc(C2=Nn3c(nnc3-c3cccc(OC)c3)SC2)cc1
C[C@]12C[C@H](O)[C@H]3[C@@H](CCC4=CC(=O)CC[C@@]43C)[C@@H]1CC[C@@H]2C(=O)CO
C[C@@H]1C[C@H]2[C@@H]3CCC4=CC(=O)C=C[C@]4(C)[C@@]3(F)[C@@H](O)C[C@]2(C)[C@@]1(O)C(=O)CO
Cc1cc(C)cc(NC(=O)CSc2oc(-c3cccs3)nc2S(=O)(=O)c2ccccc2)c1
OC[C@H]1O[C@@H](O[C@@H]2OC=C[C@H]3[C@H](O)[C@@H]4O[C@]4(CO)[C@@H]23)[C@H](O)[C@@H](O)[C@@H]1O
CCSc1ncc(Cl)c(C(=O)Nc2c(C(=O)Nc3cccc(C)c3)oc3ccccc23)n1
CN1C(=O)Cc2cc(S(=O)(=O)NCc3ccccc3Cl)ccc21
COC(=O)C1=C[C@@H](C(=O)OC)C2C3=C(C(=O)[C@]2(C)NC(=O)c2ccccc2)[C@H](C)n2c(=O)n(C)c(=O)n2[C@@H]3C1 (stereo partly specified)
CCN(CCCNC(=O)CSc1cc(=O)n(C)c2ccccc12)c1ccccc1
Cc1ccc(-c2nc(=Nc3ccccc3)sn2-c2ccccc2)cc1
Cc1c(NC(=O)C(C)(C)C)cccc1-c1nc2ccccc2s1
COC(=O)C1=CO[C@@H](O[C@@H]2O[C@H](CO)[C@@H](O)[C@H](O)[C@H]2O)C2C(CO)=CCC12 (stereo partly specified)
CCCN(C(=O)Cc1c(C(=O)O)[nH]c2ccc(Cl)cc12)c1ccc(OCC)cc1
CN(C)C=O
Cc1nc2nc(CNC(=O)OC(C)(C)C)nn2c(C)c1CCC(=O)NCc1ccccc1Cl
O=C(O)c1sc2c(c1-c1nc3ccccc3s1)CCNC2
Cc1cc2oc(=O)cc(C)c2c2occ(-c3ccc(Cl)cc3)c12
CCOC(=O)c1c(C)[nH]c(C)c1S(=O)(=O)N1CCC(C(=O)N2CCN(c3ccccc3)CC2)CC1
CC(C)(O)C1CC[C@@]2(C)C3CCC4[C@@]5(C)CCCC(C)(C)C5C(O)C[C@]4(C)[C@]3(C)CC[C@@H]12 (stereo partly specified)
CCOC(=O)C1CCN(C(=O)Cn2c(=O)oc3cc(S(=O)(=O)N4CCC(C)CC4)ccc32)CC1
Cc1ccc(CNCc2cn[nH]c2-c2ccc(C)cc2)cc1
CCC(C(=O)NCc1cc(OC)ccc1OC)n1nc(C)c2sc3ccccc3c2c1=O (stereo unspecified)
